APE1 inh = blocks human APE1 abasic DNA cleavage; recombinant APE1, TAMRA/BHQ-2 abasic DNA cleavage fluorescence; Potency, µM (series often up to 65.8 µM), actives largely listed as inhibitors; 0.35% of 350,000 active; note: nearly all actives have a fitted effect of over 55% in size
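Compound pre-exposure to 0.75 nM APE1, 15 min at ambient temperature. Reaction initiated with 50 nM TAMRA/BHQ-2 THF substrate, read immediately in kinetic mode, 525 nm excitation, 598 nm emission.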
L3MBTL1 block = blocks human L3MBTL1 | Q9Y468 | AID 485360 | 0.66% of 230,000 active | AlphaScreen L3MBTL1–H3K9me1 peptide binding | Potency, µM (highest dose often 57.1 µM), usual class: inhibitors; note: nearly all actives have a fitted effect of over 60% in size
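First, the protein-peptide complex forms for 30 min at room temperature (L3MBTL1 50 nM, biotinylated H3K9me1 peptide 75 nM). Next, compounds are pin-transferred and incubated 30 min. Finally, AlphaScreen beads are added and read after 30 min.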
BLM helicase inh = inhibitors of human Bloom syndrome helicase BLM; recombinant BLM DNA unwinding, fluorescence dequenching; Potency, µM (series often up to 56.1 µM), actives largely listed as inhibitors; 0.2% of 350,000 active; AID 2528; note: nearly all actives have a fitted effect of over 35% in size
RECQ1 inh-1 = blocks DNA unwinding by human RECQ1; P46063; RECQ1 DNA unwinding, red fluorescence kinetic read; Potency, µM (highest dose often 57.3 µM), usual class: inhibitors; 0.54% of 240,000 active; note: nearly all actives have a fitted effect of over 30% in size
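RECQ1T1 50 nM; forked duplex (20 bp + 30-nt ss tails) 200 nM, ATP 2 mM final; pH 8.0, 2 mM MgCl2, 2.5 ug/ml poly(dI-dC); 15 min compound preincubation; discontinuous kinetic read over 2 h at RT.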
FEN1 inhibitor = human FEN1 inhibition. 0.35% of 390,000 active. Recombinant FEN1 flap cleavage, fluorescence, 15 min. P39748. AID 588795. Potency, µM (highest dose often 114 µM), usual class: inhibitors; note: nearly all actives have a fitted effect of over 65% in size
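Nuclease activity of 10 nM FEN1 was measured after 15 min of room-temperature exposure to titrated compounds, by adding 50 nM flap substrate and reading plates at 0 and 15 min.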
WRN helicase inh = WRN helicase (human) inhibition. Q14191. WRN helicase unwinding, fluorescent forked duplex, kinetic. Potency, µM (highest dose often 114 µM), hits mostly inhibitors. 0.46% of 360,000 active. AID 651768; note: nearly all actives have a fitted effect of over 55% in size
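Enzyme (20 nM final) and test compound sit together 15 min at room temperature before substrate addition. Substrate is a single-forked duplex oligonucleotide (100 nM) labelled with fluorophore and quencher, with 2 mM ATP; helicase unwinding raises red fluorescence, read kinetically.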
RECQ1 inh conf = confirmation of human RECQ1 helicase inhibitors | 28% of 610 active | shares compounds with RECQ1 inh-1 | RECQ1 helicase DNA unwinding, fluorescence | Potency, µM (doses to about 229 µM), actives largely listed as inhibitors; note: nearly all actives have a fitted effect of over 45% in size
RECQ1 ADP FP = ADP displacement flagged in RECQ1 inhibitor counter-screen | shares compounds with RECQ1 inh-1 | ADP fluorescence polarization displacement counterscreen | Potency, µM (top dose mostly 228 µM), hits mostly inhibitors | 27% of 530 active | AID 2711; note: nearly all actives have a fitted effect of over 45% in size
RECQ1 inh-2 = confirmation of human RECQ1 helicase inhibitors. shares compounds with RECQ1 inh-1. Potency, µM (titrated, usually from 119 µM), hits mostly inhibitors. 15% of 1,100 active. AID 504841. recombinant RECQ1 DNA unwinding, red fluorescence; note: nearly all actives have a fitted effect of over 50% in size
Hits are given with their value; - = inactive; ? = inconclusive; . = no result shown; [ ] = remark or other dose. In the library only some 1% were active in any assay of this set; here they are far more common. Calls come from the whole dose curve; as a rule, active = well fitted curve in the direction sought with a large enough effect; inconclusive = small, poorly fitted or top-dose-only effect, or another doubt; inactive = no such curve, though single readings can be large; an effect the other way counts as inactive or inconclusive.

SMILES | APE1 inh | L3MBTL1 block | BLM helicase inh | RECQ1 inh-1 | FEN1 inhibitor | WRN helicase inh | RECQ1 inh-2 | others
Cc1cc(OCc2nnc(SC(C)C(=O)O)n2Cc2ccccc2)ccc1Cl (stereo not given) | - | - | - | - | - | - | . | RECQ1 inh conf=-;RECQ1 ADP FP=-
Cc1cc(-c2csc(NC(=O)c3ccc(=O)n(C)n3)n2)c(C)n1CC1CCCO1 (stereo not given) | - | - | ? | ? | - | - | -
COc1ncc2nc(-c3ccccc3)c(=O)n(C[C@H]3CCCO3)c2n1 | - | . | - | - | . | . | .
CN1/C(=C\C(=O)COC(=O)Cn2nnc(-c3ccccc3)n2)C(C)(C)c2ccccc21 | - | - | - | ? | ? | 50.1µM | 44.7µM
COc1cc(NC(=O)CCC(=O)c2cccs2)cc(OC)c1 | - | . | - | . | - | - | .
COC(CNC(=O)c1ccc2nc(-c3ccccc3)c(-c3ccccc3)nc2c1)OC | - | . | - | - | - | - | .
CCCCN(c1ccccc1)S(=O)(=O)c1ccc2c(c1)CCN2C(=O)CCC(=O)O | - | - | - | - | - | - | . | RECQ1 inh conf=-;RECQ1 ADP FP=?
O=C(COC(=O)c1c2c(nc3ccccc13)/C(=C/c1cccc([N+](=O)[O-])c1)CCC2)NC1CCS(=O)(=O)C1 (stereo not given) | - | - | - | - | - | - | .
Nc1c(S(=O)(=O)O)cc(Nc2ccc(Cl)cc2)c2c1C(=O)c1ccccc1C2=O | ? | . | ? | 31.6µM | . | . | 50.1µM
COc1cccc(-c2nc3n(n2)CCc2ccccc2-3)c1 | . | . | . | . | . | - | .
O=C(O)CC/C(=C\c1ccc(N2CCOCC2)c([N+](=O)[O-])c1)c1nc2ccccc2s1 | - | - | - | - | - | - | . | RECQ1 inh conf=?;RECQ1 ADP FP=?
CCOc1ccc(S(=O)(=O)Nc2nc3ccccc3nc2-n2ccc(=NC(=O)c3ccccc3C)cc2)cc1 | - | - | - | ? | - | - | -
Cc1ccc(CSC2=Nc3sccc3C3=NC(=O)CN23)cc1 | - | - | - | 32µM | - | - | -
O=P1(O)Oc2c(c(-c3ccccc3)cc3ccc4ccccc4c23)-c2c(-c3ccccc3)cc3ccc4ccccc4c3c2O1 | - | . | - | - | . | . | .
CCn1c(O)c(/C=C/C=C/C=Nc2ccccc2)sc1=S | - | - | - | - | - | - | .
CCC(C)NC(=O)Cn1ncc2c([nH]c3ccc(C)cc32)c1=O (stereo not given) | . | . | - | . | - | . | .
Cc1ccc(C(=O)Nc2nc(-c3cccnc3)cs2)o1 | - | - | - | ? | - | - | - | RECQ1 inh conf=-;RECQ1 ADP FP=-
CCc1ccccc1NC(=O)c1cc2c(Cl)nc3ccccc3c2s1 | . | . | - | . | - | . | .
CC(=O)N1CCc2c(sc(NC(=O)C3CC3)c2-c2nc3ccccc3s2)C1 | ? | - | - | - | ? | - | .
O=C(CN1CCN(c2ccc(O)cc2)CC1)NC(=O)NCc1ccco1 | ? | - | - | 22.4µM | - | - | -
COCCCNC(=O)c1ccc2c3c(onc13)-c1ccccc1C2=O | ? | - | - | 12.6µM | 44.7µM | 22.4µM | 50.1µM
Cc1nc(NC(=O)/C=C/c2ccco2)sc1C | - | ? | - | - | - | - | .
O=C(Nc1nc2ccc(SC(F)F)cc2s1)c1ccc(NS(=O)(=O)c2ccc(F)c(F)c2)cc1 | - | - | - | ? | ? | - | ?
CC1CCN(c2ccc(-c3cccc(NS(=O)(=O)c4ccc(F)cc4F)c3)nn2)CC1 | . | . | - | . | - | . | .
O=C(CSc1nnc(-c2cccc(S(=O)(=O)N3CCCC3)c2)n1-c1ccccc1)Nc1ccc(F)cc1 | - | . | . | . | . | . | .
SMILES | APE1 inh | L3MBTL1 block | BLM helicase inh | RECQ1 inh-1 | FEN1 inhibitor | WRN helicase inh | RECQ1 inh-2 | others
COc1ccc2[nH]c3c(C)c4ccncc4c(C)c3c2c1 | 7.9µM | - | - | 22µM | 2.8µM | ? | 7.9µM
CCN(CC)C(=O)CSc1nc2ccc(NC(=O)CSc3nccn3C)cc2s1 | - | ? | - | 20µM | - | - | - | RECQ1 inh conf=?;RECQ1 ADP FP=?
COC(=O)[C@]12CCCCC=C1N(Cc1ccccc1)C(=O)[C@H](CC(=O)N1CCSCC1)C2 | . | . | . | . | . | - | .
COC(=O)C(NS(=O)(=O)CCl)C(C)C (stereo not given) | - | . | - | - | - | . | .
Cn1cc(CNC(=O)c2cnn3c2NC(=C2CC2)C=C3C(F)F)cn1 | - | . | . | . | . | . | .
COc1cc(OC)cc(C(=O)NNC(=O)c2ccc(S(=O)(=O)N3CC(C)OC(C)C3)cc2)c1 (stereo not given) | - | . | - | - | - | - | . | RECQ1 inh conf=-;RECQ1 ADP FP=-
CNc1ccc(/C=C/C(=O)c2ccc(C)cc2)cc1[N+](=O)[O-] | - | - | - | ? | - | - | -
Cc1ccc(-c2nc(C)c(CCNS(=O)(=O)c3ccccc3F)s2)cc1 | . | . | - | . | - | . | .
O=C(NNC(=O)c1cc(-c2ccco2)nc2ccccc12)c1ccccc1 | - | - | - | - | - | -[11.6 µM] | .
CCOC(=O)Cc1c(-c2cccc(Cl)c2)nc2c3ccccc3ccn12 | . | . | . | . | . | - | .
CS(=O)(=O)c1ccc2nc(NC(=O)c3ccc(NS(=O)(=O)c4ccc(F)c(F)c4)cc3)sc2c1 | - | . | - | 32µM | - | - | -
Cc1cn([C@H]2C[C@H](O)[C@@H](/C=C/C(=O)NCCC(c3ccccc3)c3ccccc3)O2)c(=O)[nH]c1=O | . | . | . | . | . | - | .
CCOC(=O)CSc1nnc(-c2cc(OC)c(OC)c(OC)c2)o1 | - | - | - | - | - | - | .
COc1cc2c(cc1OC)C(COc1ccc3c(C)cc(=O)oc3c1)N(C(=O)c1cccc(OC)c1OC)CC2 (stereo not given) | . | . | - | . | - | . | .
O=C(O)c1c(Cl)c(Cl)c(Cl)c(Cl)c1-c1c2cc(I)c(=O)c(I)c-2oc2c(I)c(O)c(I)cc12 | 14.1µM | . | 14.1µM | 14.1µM | . | . | . | RECQ1 inh conf=44.7µM;RECQ1 ADP FP=0.891µM
Fc1cccc(Cc2c(-c3ccccc3)nc3c4ccccc4ccn23)c1 | . | . | . | . | . | - | .
O=C(O[C@@H]1Cc2c(O)cc(O)cc2OC1c1ccc(O)c(O)c1)c1cc(O)c(O)c(O)c1 (stereo not given in full) | 0.316µM | . | - | 0.708µM | . | . | . | RECQ1 inh conf=2.82µM;RECQ1 ADP FP=?
CCCNC(=O)c1ccc2c(=O)c(O)c(-c3ccc(F)cc3)[nH]c2c1 | - | . | - | - | ? | - | .
CCCCCCCCCc1ccc(OCCOCCO)cc1 | - | . | . | . | . | . | .
Cc1ccc(CSC2=Nc3ccccc3C3=NC(CC(=O)NCc4ccco4)C(=O)N23)cc1 (stereo not given) | - | ? | - | ? | - | - | ?
O=C1C=CC2=C3c4cc(O)c(O)cc4C[C@@]3(O)COC2=C1 | 13µM | . | - | 20µM | . | . | 25µM

Screening results (PubChem BioAssay)
